Inconclusive results are not listed. Entries that show only a call come without a potency. Activity calls are given as the source filed them. Calls follow the shape of the dose curve; as a rule, active = well fitted activation curve with a large enough effect in the repeat runs; inconclusive = weak or mixed curves, or effect the other way; inactive = no such curve, though single readings can be large or run the other way.
Test: qHTS assay to identify small molecule agonists of the retinoic acid receptor (RAR) signaling pathway (AID 1159553)
Conditions: C3RL4 RARE luciferase reporter, agonist, 6 h; series mostly up to 73.3 µM
Text: National Center for Advancing Translational Sciences [NCATS] NIH Chemical Genomics Center [NCGC] U.S. Environmental Protection Agency [EPA] National Institutes of Environmental Health Sciences [NIEHS] National Toxicology Program [NTP] Assay overview: All-trans Retinoic acid (atRA) is the potent natural metabolite of retinol and plays an important role in normal embryonic development and maintenance of cellular phenotype in adult animals. atRA is the activating ligand for the retinoic acid receptors (RARs) which form heterodimers with retinoid X receptors (RXRs) on the retinoic acid response element (RARE). Through activation of the RAR/RXRs nuclear receptors, atRA regulates the transcription of a large number of protein-coding genes and regulatory RNAs. Intracellular levels of atRA are controlled by the retinol signaling pathway (RSP) that regulates the biosynthesis and catabolism of atRA to maintain physiological levels. Chemicals that interfere with the RSP can cause abnormal intracellular levels of atRA and therefore are potential developmental toxicants. To assess compounds for the potential adverse effect on embryonic development through interfering with retinol signaling, a cell-based RARE luciferase reporter gene assay was used. C3RL4 cell line (OARSA/CFSAN/FDA, Laurel, MD) was used to screen Tox21 10K compound library for identifying activators of the RSP.
Assay Protocol Summary: C3RL4 cells were seeded at 1,000/well in 5 uL of assay medium into white solid 1,536-well tissue culture plates (Greiner Bio-One North America Inc. Monroe, NC) using a Multidrop Combi (Thermo Scientific, Waltham, MA) dispenser. After incubation at 37 C and 5% CO2 for an overnight, 23 nL of compounds dissolved in DMSO, positive control or DMSO only were transferred by a Pintool station (Kalypsys, San Diego, CA). After 6 hr incubation at 37 C and 5% CO2, 5 uL of Amplite Luciferase reagent (AAT Bioquest Inc. Sunnyvale, CA) was added to each assay plate using a Flying Reagent Dispenser (FRD) (Aurora Discovery, San Diego, CA). Luminescence was quantified on a ViewLux plate reader (PerkinElmer, Waltham, MA) after 30 min incubation at room temperature.
Potency is read from the fitted curve at half-maximal effect.

Row | SMILES | Potency
1 | CN(C)C(=O)Nc1ccc(Cl)c(Cl)c1 | inactive
2 | C=CCc1ccc(O)c(OC)c1 | inactive
3 | O=C1NS(=O)(=O)c2ccccc21 | inactive
4 | CCCCOC(=O)c1ccc(O)cc1 | 27300 nM (active)
5 | COc1ccc2cc(S(=O)(=O)N[C@H](CC(=O)N[C@H](Cc3ccc(CN4[C@H](C)CCC[C@@H]4C)cc3)C(=O)N(C)C(C)C)c3ccc4c(c3)OCO4)ccc2c1 | inactive
6 | O=c1[nH]cnc2c1ncn2[C@H]1CC[C@@H](CO)O1 | inactive
7 | CC(C)C(=O)Nc1ccc([N+](=O)[O-])c(C(F)(F)F)c1 | inactive
8 | NC1CCCCC1 | inactive
9 | CN(C)CCOC(c1ccccc1)c1ccccc1 | inactive
10 | O=CC(=O)c1ccccc1 | inactive
11 | CN(C)CCOC(C)(c1ccccc1)c1ccccn1 (stereo not given) | inactive
12 | Nc1c(N=Nc2ccc(-c3ccc(N=Nc4cc(S(=O)(=O)O)c5ccccc5c4N)cc3)cc2)cc(S(=O)(=O)O)c2ccccc12 | inactive
13 | CC(=O)C(=O)O | inactive
14 | CCCCCCc1ccc(O)cc1O | inactive
15 | O=C1OC2(c3ccccc31)c1cc(Br)c(O)c(Br)c1Oc1c2cc(Br)c(O)c1Br | inactive
16 | CN(C)C(=S)SC(=S)N(C)C | 668 nM (active)
17 | CCN(CC)C(=O)c1cccc(C)c1 | inactive
18 | CS(=O)(=O)OCCCCOS(C)(=O)=O | inactive
19 | NC(=O)n1c(O)c(C(=O)c2cccs2)c2cc(Cl)ccc21 | inactive
20 | CCCc1cc(=O)[nH]c(=S)[nH]1 | inactive

Row | SMILES | Potency
21 | CC(C)c1c(C(=O)Nc2ccccc2)c(-c2ccccc2)c(-c2ccc(F)cc2)n1CC[C@@H](O)C[C@@H](O)CC(=O)O | inactive
22 | O=C(Nc1ncc([N+](=O)[O-])s1)c1cccs1 | 1060 nM (active)
23 | Cn1c(=O)c2c(ncn2C)n(C)c1=O | inactive
24 | Nc1c2c(nc3ccccc13)CCCC2 | inactive
25 | CC12CCC(CC1)C(C)(C)O2 | inactive
26 | Oc1ccccc1 | inactive
27 | CC(=O)Nc1c(I)c(NC(C)=O)c(I)c(C(=O)O)c1I | inactive
28 | COc1ccc(CN(CCN(C)C)c2ccccn2)cc1 | inactive
29 | CCCC[P+](CCCC)(CCCC)CCCC | inactive
30 | CC1(C)O[C@@H]2C[C@H]3[C@@H]4CCC5=CC(=O)C=C[C@]5(C)[C@@]4(F)[C@@H](O)C[C@]3(C)[C@]2(C(=O)CO)O1 | inactive
31 | O=S1(=O)OC(c2ccc(O)cc2)(c2ccc(O)cc2)c2ccccc21 | inactive
32 | C1=CC2C3C=CC(C3)C2C1 (stereo not given) | inactive
33 | CCN(Cc1c(F)cccc1Cl)c1c([N+](=O)[O-])cc(C(F)(F)F)cc1[N+](=O)[O-] | inactive
34 | NC(CO)(CO)CO | inactive
35 | CCCCCCCC(=O)OCC(COC(=O)CCCCCCC)OC(=O)CCCCCCC | inactive
36 | COc1ccc2c(c1)c(CC(=O)O)c(C)n2C(=O)c1ccc(Cl)cc1 | inactive
37 | Cc1cc(C)nc(NS(=O)(=O)c2ccc(N)cc2)n1 | inactive
38 | C=C(C)C(=O)OCC(C)O (stereo not given) | inactive
39 | Cc1ncc([N+](=O)[O-])n1CCO | inactive
40 | C[C@](N)(Cc1ccc(O)c(O)c1)C(=O)O | inactive
